Assay results reported in PubChem BioAssay (Tox21).
Where “and” joins values, the source holds several entries; their conditions need not be identical. Equal values may be shown once. Results filed as inconclusive are left out. A call without a number means that no potency is given here. Calls of active or inactive are those of the source. Unless noted, calls follow the shape of the dose curve; as a rule, active = well fitted curve in the direction sought with a large enough effect in the repeat runs; inconclusive = weak or mixed curves; inactive = no such curve, though single readings can be large; an effect the other way counts as inactive or inconclusive.

Key:
[1] = qHTS assay to identify small molecule agonists of the peroxisome proliferator-activated receptor delta (PPARd) signaling pathway - cell viability counter screen (AID 743211); also: nearly all actives have a fitted effect of over 55% in size; also: potency is read from the fitted curve at half-maximal effect
Procedure, shortened: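 HEK293H PPARd-bla, 3000 cells/well; 5 h preincubation 37C/5% CO2; cpd in DMSO, 17 h 37C; B/G FRET substrate 2 h RT; CellTiter-Glo 30 min RT, luminescence.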

[2] = qHTS assay to identify small molecule antagonists of the peroxisome proliferator-activated receptor delta (PPARd) signaling pathway - cell viability counter screen (AID 743213); also: nearly all actives have a fitted effect of over 50% in size; also: potency is read from the fitted curve at half-maximal effect
Procedure, shortened: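 PPARd-bla HEK293H cells (3000/well) got compound plus 300 nM L165041 agonist for 17 h at 37 C. Viability in the same wells came from CellTiter-Glo luminescence after 30 min at room temperature.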

[3] = qHTS assay to identify small molecule agonists of the farnesoid-X-receptor (FXR) signaling pathway - cell viability counter screen (AID 743218); also: nearly all actives have a fitted effect of over 45% in size
Procedure, shortened: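 HEK 293T FXR-bla cells; 5 h pre-incubation, 16 h compound exposure at 37 C; LiveBLAzer substrate 2 h RT, then CellTiter-Glo 30 min RT, luminescence.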

[4] = qHTS assay to identify small molecule antagonists of the farnesoid-X-receptor (FXR) signaling pathway - cell viability counter screen (AID 743221; active = well fitted cell-killing curve with a large enough effect in the repeat runs, not every such curve was filed as active; also: nearly all actives have a fitted effect of over 50% in size)
Procedure, shortened: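 Luminescence from CellTiter-Glo measures cytotoxicity in GeneBLAzer FXR-UAS-bla HEK 293T cells. Cells were exposed to compounds with 50 uM chenodeoxycholic acid (final) for 16 h at 37 C, in wells also used for the reporter readout.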

[5] = qHTS assay to identify small molecule agonists of the vitamin D receptor (VDR) signaling pathway - cell viability counter screen (AID 743224); also: nearly all actives have a fitted effect of over 50% in size; also: potency is read from the fitted curve at half-maximal effect
Procedure, shortened: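 Luminescence from CellTiter-Glo, read after 30 min at room temperature, reports viability of VDR-bla cells treated with compounds for 16 h at 37C in the wells used for the beta-lactamase FRET read.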

[6] = qHTS assay to identify small molecule agonists of the endoplasmic reticulum stress response signaling pathway - cell viability counter screen (AID 1159517; calls by dose curve;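 also: HeLa cells carrying an ER stress response element beta-lactamase reporter; series mostly up to about 61 µM; nearly all actives have a fitted effect of over 50% in size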)
Procedure, shortened: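 CellTiter-Glo was added to wells already read for beta-lactamase FRET, and luminescence was recorded 30 min later. Cells: ESRE-bla HeLa, 1,500 per well, compound exposure 5 hr at 37 C.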

[7] = qHTS assay to identify small molecule antagonists of the retinoid-related orphan receptor gamma (ROR-gamma) signaling pathway - cell viability counter screen (AID 1159520); also: nearly all actives have a fitted effect of over 50% in size; also: potency is read from the fitted curve at half-maximal effect
Procedure, shortened: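 Tet-on ROR gamma CHO cells (1,000/well) were plated 4 hr, given compounds in DMSO for 2 hr at 37 C, then induced with 1 uM final doxycycline for 16 hr. Viability was read as ATP by CellTiter-Glo luminescence after 30 min.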

[8] = target: Nuclear receptor ROR-gamma (Homo sapiens) (UniProt P51449); test: qHTS assay to identify small molecule antagonists of the retinoid-related orphan receptor gamma (ROR-gamma) signaling pathway (AID 1159521; also: nearly all actives have a fitted effect of over 50% in size; also: potency is read from the fitted curve at half-maximal effect)
Procedure, shortened: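 CHO Tet-on RORγ, RORE-luc reporter. Cpd 2 h pre-incubation, then dox hyclate 1 uM final, 16 h, 37 C/5% CO2. ONE-Glo luminescence; decrease = antagonist.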

[9] = qHTS assay to identify small molecule agonists of the AP-1 signaling pathway - cell viability counter screen (AID 1159525; calls by dose curve; also: nearly all actives have a fitted effect of over 55% in size)
Procedure, shortened: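 ME-180 AP-1-bla, 2500 cells/well, Opti-MEM + 0.5% dialyzed FBS; overnight 37 °C; cpd 15-pt titration, 5 h 37 °C; CellTiter-Glo 30 min RT; luminescence read; normalised to TOAB and DMSO controls.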

[10] = target: Peroxisome proliferator-activated receptor delta (Homo sapiens) (UniProt Q03181); test: qHTS assay to identify small molecule agonists of the peroxisome proliferator-activated receptor delta (PPARd) signaling pathway (AID 743212; calls by dose curve)
Procedure, shortened: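 A PPARd-bla HEK293H line with beta-lactamase under an Upstream Activator Sequence is treated with compounds at 37 C. Substrate loading for 2 h at room temperature precedes the fluorescence measurement.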

[11] = target: Peroxisome proliferator-activated receptor delta (Homo sapiens) (UniProt Q03181); test: qHTS assay to identify small molecule antagonists of the peroxisome proliferator-activated receptor delta (PPARd) signaling pathway (AID 743215; active = well fitted inhibition curve with a large enough effect in the signal ratio in the repeat runs, not every such curve was filed as active; the % refers to the signal ratio;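 also: cells stimulated with agonist L165041 at 300 nM final during compound exposure; series mostly up to about 62 µM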)
Procedure, shortened: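 Read-out is beta-lactamase FRET fluorescence, measured 2 h after substrate addition at room temperature. Beforehand, UAS-bla HEK293H cells carrying the PPARd reporter were exposed to compounds with L165041 at 300 nM final for 17 h at 37 C.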

[12] = target: Vitamin D3 receptor (Homo sapiens) (UniProt P11473); test: qHTS assay to identify small molecule agonists of the vitamin D receptor (VDR) signaling pathway (AID 743222; calls by dose curve)
Procedure, shortened: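 VDR-bla cells, 2,000/well; 4 h preincubation 37C; cpd (DMSO) 16 h; LiveBLAzer B/G substrate 2 h RT; fluorescence intensity read.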

[13] = target: Vitamin D3 receptor (Homo sapiens) (UniProt P11473); test: qHTS assay to identify small molecule antagonists of the vitamin D receptor (VDR) signaling pathway (AID 743223; active = well fitted inhibition curve with a large enough effect in the signal ratio in the repeat runs, not every such curve was filed as active; the % refers to the signal ratio)
Procedure, shortened: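 Antagonist mode uses 1alpha,25-dihydroxyvitamin D3 at 3 nM final as stimulus. VDR-bla cells receive compounds in DMSO, incubate 16 h at 37C, then a beta-lactamase FRET substrate for 2 h at room temperature before fluorescence measurement.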

[14] = qHTS assay to identify small molecule antagonists of the vitamin D receptor (VDR) signaling pathway - cell viability counter screen (AID 743225); also: nearly all actives have a fitted effect of over 50% in size
Procedure, shortened: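 Read-out: CellTiter-Glo luminescence measured 30 min after reagent addition at room temperature. Cells were VDR-bla HEK 293T exposed 16 h at 37C, 5% CO2, to compound with 3 nM final calcitriol agonist.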

[15] = qHTS assay to identify small molecule agonists of the endoplasmic reticulum stress response signaling pathway (AID 1159516; active = well fitted activation curve with a large enough effect in the signal ratio in the repeat runs, not every such curve was filed as active; the % refers to the signal ratio)
Procedure, shortened: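 Read-out is beta-lactamase cleavage of a FRET substrate (405 nm excitation; 460 and 530 nm emissions) in ESRE-bla HeLa cells after a 5 hr compound exposure at 37 C. Substrate incubation ran 2 hr at room temperature.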

[16] = qHTS assay to identify small molecule agonists of the AP-1 signaling pathway (AID 1159526; calls by dose curve)
[17] = target: Retinoic acid receptor RXR-alpha (Homo sapiens) (UniProt P19793); test: qHTS assay to identify small molecule agonists of the RXR signaling pathway (AID 1159527; calls by dose curve; also: nearly all actives have a fitted effect of over 35% in size)
Procedure, shortened: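 Read-out: beta-lactamase FRET ratio (405 nm excitation, 460 and 530 nm emission) after 2 hr substrate loading at room temperature. Cells were RXR-alpha-UAS-bla HEK 293T treated with compounds for 16 hr in 2% charcoal-stripped FBS medium.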

[18] = target: Bile acid receptor (Homo sapiens) (UniProt Q96RI1); test: qHTS assay to identify small molecule antagonists of the farnesoid-X-receptor (FXR) signaling pathway (AID 743217; active = well fitted inhibition curve with a large enough effect in the signal ratio in the repeat runs, not every such curve was filed as active; the % refers to the signal ratio)
Procedure, shortened: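 HEK 293T FXR-UAS-bla, 5000 cells/well; compound + CDCA 50 uM final; 16 h, 37 °C; B/G FRET substrate 2 h RT; fluorescence.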

[19] = target: Bile acid receptor (Homo sapiens) (UniProt Q96RI1); test: qHTS assay to identify small molecule agonists of the farnesoid-X-receptor (FXR) signaling pathway (AID 743220; active = well fitted activation curve with a large enough effect in the signal ratio in the repeat runs, not every such curve was filed as active; the % refers to the signal ratio)
Procedure, shortened: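 Beta-lactamase reporter under UAS control in GeneBLAzer FXR HEK 293T cells (5000/well) measured with LiveBLAzer FRET substrate after 2 h at room temperature. Compound exposure lasted 16 h at 37C.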

Chain of Bile acid receptor (Homo sapiens) (Q96RI1 whole entry, looked up): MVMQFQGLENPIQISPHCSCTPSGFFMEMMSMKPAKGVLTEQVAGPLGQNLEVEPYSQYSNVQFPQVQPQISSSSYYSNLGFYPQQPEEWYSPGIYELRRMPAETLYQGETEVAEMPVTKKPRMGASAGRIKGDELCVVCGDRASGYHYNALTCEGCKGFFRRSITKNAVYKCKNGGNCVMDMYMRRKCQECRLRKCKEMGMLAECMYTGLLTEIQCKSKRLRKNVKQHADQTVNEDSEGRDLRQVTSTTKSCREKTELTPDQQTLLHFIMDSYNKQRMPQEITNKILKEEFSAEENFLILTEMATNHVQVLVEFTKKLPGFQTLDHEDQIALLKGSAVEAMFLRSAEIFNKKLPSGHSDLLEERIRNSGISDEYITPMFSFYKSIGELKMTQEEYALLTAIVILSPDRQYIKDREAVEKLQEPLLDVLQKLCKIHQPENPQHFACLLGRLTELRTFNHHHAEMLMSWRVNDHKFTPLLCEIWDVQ
Chain of Peroxisome proliferator-activated receptor delta (Homo sapiens) (Q03181 whole entry, looked up): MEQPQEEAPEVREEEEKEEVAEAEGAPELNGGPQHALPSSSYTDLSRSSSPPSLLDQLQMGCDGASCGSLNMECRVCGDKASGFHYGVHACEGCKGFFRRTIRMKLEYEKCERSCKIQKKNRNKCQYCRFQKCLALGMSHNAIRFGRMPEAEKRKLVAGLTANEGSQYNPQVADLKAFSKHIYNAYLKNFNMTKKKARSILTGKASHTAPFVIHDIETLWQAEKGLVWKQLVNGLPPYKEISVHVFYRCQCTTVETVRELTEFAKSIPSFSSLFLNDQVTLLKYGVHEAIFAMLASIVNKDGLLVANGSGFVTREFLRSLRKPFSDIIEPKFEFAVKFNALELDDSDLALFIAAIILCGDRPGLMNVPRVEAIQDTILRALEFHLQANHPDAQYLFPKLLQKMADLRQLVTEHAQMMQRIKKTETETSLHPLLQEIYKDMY
Chain of Vitamin D3 receptor (Homo sapiens) (P11473 whole entry, looked up): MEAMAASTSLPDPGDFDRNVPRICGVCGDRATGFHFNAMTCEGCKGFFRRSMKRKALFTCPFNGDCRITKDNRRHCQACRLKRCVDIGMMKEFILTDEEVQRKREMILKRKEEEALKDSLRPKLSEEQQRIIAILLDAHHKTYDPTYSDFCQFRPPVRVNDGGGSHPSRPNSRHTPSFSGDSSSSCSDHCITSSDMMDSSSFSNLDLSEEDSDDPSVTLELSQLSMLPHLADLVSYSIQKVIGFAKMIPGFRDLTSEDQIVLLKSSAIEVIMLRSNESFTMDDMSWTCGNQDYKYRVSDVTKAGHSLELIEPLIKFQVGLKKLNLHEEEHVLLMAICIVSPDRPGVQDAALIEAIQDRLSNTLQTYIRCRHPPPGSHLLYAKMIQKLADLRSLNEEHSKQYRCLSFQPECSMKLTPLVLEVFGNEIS
Chain of Retinoic acid receptor RXR-alpha (Homo sapiens) (P19793 whole entry, looked up): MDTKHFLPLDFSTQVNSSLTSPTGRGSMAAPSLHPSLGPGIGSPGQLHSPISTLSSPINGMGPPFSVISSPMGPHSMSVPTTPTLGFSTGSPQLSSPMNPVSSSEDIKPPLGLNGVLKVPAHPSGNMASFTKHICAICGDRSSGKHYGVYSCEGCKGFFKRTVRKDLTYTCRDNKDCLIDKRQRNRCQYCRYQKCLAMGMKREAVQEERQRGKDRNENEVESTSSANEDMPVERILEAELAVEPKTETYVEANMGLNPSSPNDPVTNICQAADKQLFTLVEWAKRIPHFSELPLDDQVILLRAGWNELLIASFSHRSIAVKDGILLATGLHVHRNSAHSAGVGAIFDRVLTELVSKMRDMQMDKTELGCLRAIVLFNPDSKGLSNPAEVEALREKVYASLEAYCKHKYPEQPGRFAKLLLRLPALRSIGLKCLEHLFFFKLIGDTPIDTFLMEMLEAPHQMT

## O=C(Nc1ccccc1SSc1ccccc1NC(=O)c1ccccc1)c1ccccc1
[1]
  Potency: 19.6 µM (active) and 12.3 µM (active)
[2]
  Potency: 12.4 µM (active) and 11 µM (active)
[3]
  Potency: inactive
[4]
  Potency: inactive
[5]
  Potency: 12.4 µM (active) and 12.3 µM (active)
[6]
  Potency: inactive
[7]
  Potency: 24.3 µM (active)
[8]
  Potency: 8.68 µM (active) and 17.2 µM (active)
[9]
  Potency: inactive

## C/C=C/c1ccc(OCC)c(O)c1
[1]
  Potency: inactive
[10]
  Potency: inactive
[2]
  Potency: inactive
[11]
  Potency: inactive
[3]
  Potency: inactive
[4]
  Potency: inactive
[12]
  Potency: inactive
[13]
  Potency: inactive
[5]
  Potency: inactive
[14]
  Potency: inactive
[15]
  outcome: inactive
[6]
  Potency: inactive
[7]
  Potency: inactive
[9]
  Potency: inactive
[16]
  Potency: inactive
[17]
  Potency: inactive

## O=C(O)CP(=O)(O)O
[1]
  Potency: inactive
[10]
  Potency: inactive
[3]
  Potency: inactive
[4]
  Potency: inactive
[14]
  Potency: inactive
[15]
  outcome: inactive
[6]
  Potency: inactive
[7]
  Potency: inactive
[9]
  Potency: inactive
[16]
  Potency: inactive
[17]
  Potency: inactive

## c1ccc2cc3c(ccc4ccccc43)cc2c1
[1]
  Potency: inactive
[2]
  Potency: inactive
[18]
  Potency: inactive
[3]
  Potency: inactive
[19]
  Potency: inactive
[4]
  Potency: inactive
[12]
  Potency: inactive
[13]
  Potency: inactive
[5]
  Potency: inactive
[14]
  Potency: inactive
[6]
  Potency: inactive
[7]
  Potency: inactive
[8]
  Potency: inactive
[9]
  Potency: inactive
[16]
  Potency: inactive
[17]
  Potency: inactive

## O=C(Oc1ccccc1)c1ccccc1O
[1]
  Potency: inactive
[2]
  Potency: inactive
[3]
  Potency: inactive
[4]
  Potency: inactive
[5]
  Potency: inactive
[14]
  Potency: inactive
[15]
  outcome: inactive
[6]
  Potency: inactive
[7]
  Potency: inactive
[9]
  Potency: inactive
[16]
  Potency: inactive
[17]
  Potency: inactive

## CCC(=O)/C=C/C1C(C)=CCCC1(C)C (centres undefined)
[1]
  Potency: inactive
[10]
  Potency: inactive
[2]
  Potency: inactive
[11]
  Potency: inactive
[18]
  Potency: inactive
[3]
  Potency: inactive
[19]
  Potency: inactive
[4]
  Potency: inactive
[12]
  Potency: inactive
[5]
  Potency: inactive
[14]
  Potency: inactive
[15]
  outcome: inactive
[6]
  Potency: inactive
[7]
  Potency: inactive
[9]
  Potency: inactive
[16]
  Potency: inactive
[17]
  Potency: inactive

## C=C(C)C(=O)O
[1]
  Potency: inactive
[10]
  Potency: inactive
[2]
  Potency: inactive
[11]
  Potency: inactive
[3]
  Potency: inactive
[4]
  Potency: inactive
[12]
  Potency: inactive
[13]
  Potency: inactive
[5]
  Potency: inactive
[15]
  outcome: inactive
[6]
  Potency: inactive
[7]
  Potency: inactive
[9]
  Potency: inactive
[16]
  Potency: inactive
[17]
  Potency: inactive

## COc1cc(C(=S)N2CCOCC2)ccc1O
[1]
  Potency: inactive
[10]
  Potency: inactive
[11]
  Potency: inactive
[4]
  Potency: inactive
[5]
  Potency: inactive
[14]
  Potency: inactive
[15]
  outcome: inactive
[6]
  Potency: inactive
[7]
  Potency: inactive
[8]
  Potency: inactive
[9]
  Potency: inactive
[16]
  Potency: inactive
[17]
  Potency: inactive
